Values without a mark were called inactive.
system: Vero E6 infected with SARS-CoV-2; assay: SARS-CoV-2 infection rate relative to infected DMSO; higher = more infection, active = 60 or less; conditions: 24 h

Compound	SARS-CoV-2 infection rate [%]
COc1cc(N2CCC(N3CCN(C)CC3)CC2)ccc1Nc1ncc(Cl)c(Nc2ccccc2S(=O)(=O)C(C)C)n1 (0.833333 µM)	102
COc1nccnc1NS(=O)(=O)c1ccc(N)cc1 [sulfametopyrazine] (10 µM)	112
Cn1cnnc1Sc1c([N+](=O)[O-])ncn1C (10 µM)	87
C[C@]12CCC(=O)C=C1CC[C@@H]1[C@@H]2[C@@H](O)C[C@@]2(C)[C@H]1CC[C@]2(O)C(=O)COP(=O)(O)O [hydrocortisone-phosphate] (10 µM)	98.5
CCCC[C@@H](NC(=O)[C@@H](Cc1cn(C(=O)OC)c2ccccc12)NC(=O)[C@H](CC(C)(C)C)NC(=O)N1[C@H](C)CCC[C@@H]1C)C(=O)O (10 µM)	104
Cc1oc2nc3c(c(NC(=O)CN4CCCC4=O)c2c1C)CCCC3 (10 µM)	103
Cc1ccc([N+](=O)[O-])cc1S(=O)(=O)N(C)C (10 µM)	97
CC(C)[N+](C)(CCC(C(N)=O)(c1ccccc1)c1ccccc1)C(C)C [isopropamide-iodide] (10 µM)	100
Cc1cccc(C(=O)O)c1O [hydroxytoluic-acid] (10 µM)	106
O=Nc1c(-c2c(O)[nH]c3cc(Br)ccc23)[nH]c2ccccc12 [GSK-3-inhibitor-IX] (0.833333 µM)	67
CCC(=O)N[C@@H]1Cc2ccccc2[C@H](c2ccccc2)C1 (10 µM)	110
CCC[S+]([O-])c1ccc2[nH]c(NC(=O)OC)nc2c1 (stereo not given) [albendazole-oxide] (10 µM)	110
CCOC(=O)[C@H](CCc1ccccc1)N[C@@H](C)C(=O)N(CC(=O)O)C1Cc2ccccc2C1 [delapril] (10 µM)	108
Nc1ccc(S(=O)(=O)NC(=O)c2ccccc2)cc1 [sulfabenzamide] (10 µM)	106
O=C(c1cn(Cc2cncn2Cc2ccc(Br)cc2)cc1-c1cccc2ccccc12)N1CCOCC1 (0.833333 µM)	94.5
C(=C\c1ccccc1)/CN1CCN(CCOC(c2ccccc2)c2ccccc2)CC1 (10 µM)	82.5
OCCN1CCN(CCCN2c3ccccc3C=Cc3ccccc32)CC1 [opipramol] (10 µM)	102
COc1ccc(-c2csc(NC(=O)[C@H]3CCCCN3S(=O)(=O)c3ccc(C)cc3)n2)cc1 (10 µM)	61.5
Oc1ccc(-c2nc(-c3ccc(F)cc3)c(-c3ccncc3)[nH]2)cc1 (10 µM)	71
CCC(C)CCCC(=O)N[C@@H](CCN)C(=O)N[C@H](C(=O)N[C@@H](CCN)C(=O)N[C@H]1CCNC(=O)[C@H]([C@@H](C)O)NC(=O)[C@H](CCN)NC(=O)[C@H](CCN)NC(=O)[C@H](CC(C)C)NC(=O)[C@@H](CC(C)C)NC(=O)[C@H](CCN)NC1=O)[C@@H](C)O (stereo not given in full) [colistin] (10 µM)	96.2

Compound	SARS-CoV-2 infection rate [%]
Cc1ccc2c(c1CCC(=O)O)CC[C@@H](NS(=O)(=O)c1ccc(Cl)cc1)C2 [terutroban] (10 µM)	112
O=P1(NCCCl)OCCCN1CCCl (stereo not given) [ifosfamide] (10 µM)	97.5
CC(=O)CCCCn1c(=O)c2c(ncn2C)n(C)c1=O [pentoxifylline] (10 µM)	104
N[C@@H](CS)C(=O)O [L-cysteine] (10 µM)	94
NCCc1cc[nH]n1 [betazole] (10 µM)	105
CCOC(=O)c1ncn2c1CN(C)C(=O)c1cc(N=[N+]=[N-])ccc1-2 (10 µM)	110
c1ccc2c(c1)Sc1ccccc1N2C[C@H]1CN2CCC1CC2 [levomequitazine] (10 µM)	86
O=C(O)CCCc1ccc(N(CCCl)CCCl)cc1 [chlorambucil] (10 µM)	94
COc1cccc2c1C(=O)c1c(O)c3c(c(O)c1C2=O)C[C@@](O)(C(C)=O)C[C@@H]3O[C@H]1C[C@H](N)[C@H](O)[C@H](C)O1 [daunorubicin] (10 µM)	106
C[C@@H](O)[C@H](N)C(=O)N1CCC[C@H]1C(=O)N1CCC[C@H]1C(=O)N[C@H](C(N)=O)[C@@H](C)O [rapastinel] (10 µM)	94
CC(C)c1cc(C(=O)N2Cc3ccc(CN4CCN(C)CC4)cc3C2)c(O)cc1O (10 µM)	118
COc1ccc2[nH]c(C(=O)c3ccccc3)cc2c1 (0.833333 µM)	110
O=C(NCc1ccc(OC(F)(F)F)cc1)C1c2ccccc2C(=O)N1C1CCOCC1 (stereo not given) (10 µM)	105
CCN(CC)CCN(Cc1ccc(-c2ccc(C(F)(F)F)cc2)cc1)C(=O)Cn1c(SCc2ccc(F)cc2)nc(=O)c2c1CCC2 [darapladib] (0.833333 µM)	106
CCOCCOc1ccccc1C(N)=O [etosalamide] (10 µM)	104
Cc1cc(C)c(CNC(=O)c2cc(-c3ccc(CN4CCOCC4)cc3)cc3c2cnn3C2CCCC2)c(=O)[nH]1 (10 µM)	110
CC(C)Cn1cnc2c(N)nc3ccccc3c21 [imiquimod] (10 µM)	106
CC(=O)Nc1cccc2c1c(Sc1ccc(Cl)cc1)c(C)n2CC(=O)O (10 µM)	97
C=CCN1CC[C@]23c4c5ccc(O)c4O[C@H]2/C(=N/NC(=O)c2ccccc2)CC[C@@]3(O)[C@H]1C5 [naloxone-benzoylhydrazone] (10 µM)	110
CCCOc1ccc2[nH]cc(C3=CCNCC3)c2n1 (10 µM)	96

From the supplement of paper PMC13380429
